Reference: article PMC5540273 (PLoS ONE, 2017)

Legend:
Settings in all cases: concentration: 1 μM, replicates: in singlicate; n = 1
SIK2 = tested on: SIK2
SIK = tested on: SIK
SLK = tested on: SLK
SNARK = tested on: T1, SNARK
T1 construct: gene NUAK2

SNRK = tested on: SNRK
SRC = tested on: SRC
SRMS = tested on: SRMS
SRPK1 = tested on: SRPK1
SRPK2 = tested on: SRPK2
SRPK3 = tested on: SRPK3
STK16 = tested on: STK16
STK33 = tested on: STK33
STK35 = tested on: STK35
STK36 = tested on: STK36
STK39 = tested on: STK39
SYK = tested on: SYK
SgK110 = tested on: SgK110
TAK1 = tested on: T2, TAK1
T2 construct: gene MAP3K7

TAOK1 = tested on: TAOK1
TAOK2 = tested on: TAOK2
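Further: KINOMEscan kinase panel screen.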

## CCCc1ccc(S(=O)(=O)NC2CCN(c3ccnc(Nc4ccc(F)cc4)n3)C2)cc1 (stereo not shown) [GSK1379715]
SIK2
  %Inh: 0%
SIK
  %Inh: 0%
SLK
  %Inh: 0%
SNARK
  %Inh: 0%
SNRK
  %Inh: 0%
SRC
  %Inh: 48%
SRMS
  %Inh: 0%
SRPK1
  %Inh: 0%
SRPK2
  %Inh: 17%
SRPK3
  %Inh: 6%
STK16
  %Inh: 6%
STK33
  %Inh: 0%
STK35
  %Inh: 0%
STK36
  %Inh: 0%
STK39
  %Inh: 13%
SYK
  %Inh: 0%
SgK110
  %Inh: 34%
TAK1
  %Inh: 0%
TAOK1
  %Inh: 0%
TAOK2
  %Inh: 0%

## Cc1ccc(C(=O)Nc2ccc(Nc3ccnc4cc(-c5ccccn5)ccc34)cc2O)cc1.Cl [GW440146]
SIK2
  %Inh: 0%
SIK
  %Inh: 18%
SLK
  %Inh: 0%
SNARK
  %Inh: 0%
SNRK
  %Inh: 0%
SRC
  %Inh: 56%
SRMS
  %Inh: 80%
SRPK1
  %Inh: 27%
SRPK2
  %Inh: 0%
SRPK3
  %Inh: 3%
STK16
  %Inh: 22%
STK33
  %Inh: 0%
STK35
  %Inh: 0%
STK36
  %Inh: 0%
STK39
  %Inh: 0%
SYK
  %Inh: 21%
SgK110
  %Inh: 0%
TAK1
  %Inh: 0%
TAOK1
  %Inh: 0%
TAOK2
  %Inh: 0%

## O=C(Nc1n[nH]c2nc(-c3nccs3)c(Br)cc12)C1CCCC1 [SB-742609]
SIK2
  %Inh: 0%
SIK
  %Inh: 5%
SLK
  %Inh: 7%
SNARK
  %Inh: 0%
SNRK
  %Inh: 0%
SRC
  %Inh: 0%
SRMS
  %Inh: 0%
SRPK1
  %Inh: 0%
SRPK2
  %Inh: 0%
SRPK3
  %Inh: 13%
STK16
  %Inh: 0%
STK33
  %Inh: 0%
STK35
  %Inh: 0%
STK36
  %Inh: 0%
STK39
  %Inh: 21%
SYK
  %Inh: 20%
SgK110
  %Inh: 0%
TAK1
  %Inh: 0%
TAOK1
  %Inh: 0%
TAOK2
  %Inh: 0%

## COc1ccc(CNC(=O)NC2CCN(c3ccnc(Nc4cc(OC)c(OC)c(OC)c4)n3)C2)cc1 (stereo not shown) [GSK1379748]
SIK2
  %Inh: 0%
SIK
  %Inh: 0%
SLK
  %Inh: 0%
SNARK
  %Inh: 25%
SNRK
  %Inh: 0%
SRC
  %Inh: 14%
SRMS
  %Inh: 0%
SRPK1
  %Inh: 11%
SRPK2
  %Inh: 31%
SRPK3
  %Inh: 0%
STK16
  %Inh: 54%
STK33
  %Inh: 0%
STK35
  %Inh: 0%
STK36
  %Inh: 0%
STK39
  %Inh: 1%
SYK
  %Inh: 21%
SgK110
  %Inh: 0%
TAK1
  %Inh: 0%
TAOK1
  %Inh: 0%
TAOK2
  %Inh: 0%

## Cc1ccc(-c2cc(-c3c[nH]nc3-c3ccccn3)ccn2)cc1 [GW684088]
SIK2
  %Inh: 0%
SIK
  %Inh: 0%
SLK
  %Inh: 0%
SNARK
  %Inh: 0%
SNRK
  %Inh: 0%
SRC
  %Inh: 0%
SRMS
  %Inh: 9%
SRPK1
  %Inh: 13%
SRPK2
  %Inh: 52%
SRPK3
  %Inh: 0%
STK16
  %Inh: 28%
STK33
  %Inh: 0%
STK35
  %Inh: 0%
STK36
  %Inh: 23%
STK39
  %Inh: 0%
SYK
  %Inh: 21%
SgK110
  %Inh: 2%
TAK1
  %Inh: 15%
TAOK1
  %Inh: 0%
TAOK2
  %Inh: 0%

## COc1ccc(Nc2nccc(-c3cccc(NC(=O)c4cc5cc(F)ccc5[nH]4)c3)n2)cc1 [GSK1229782]
SIK2
  %Inh: 1%
SIK
  %Inh: 17%
SLK
  %Inh: 29%
SNARK
  %Inh: 33%
SNRK
  %Inh: 0%
SRC
  %Inh: 63%
SRMS
  %Inh: 0%
SRPK1
  %Inh: 44%
SRPK2
  %Inh: 18%
SRPK3
  %Inh: 0%
STK16
  %Inh: 22%
STK33
  %Inh: 5%
STK35
  %Inh: 0%
STK36
  %Inh: 0%
STK39
  %Inh: 4%
SYK
  %Inh: 49%
SgK110
  %Inh: 0%
TAK1
  %Inh: 64%
TAOK1
  %Inh: 2%
TAOK2
  %Inh: 0%

## NC(=O)c1nnc2ccccc2c1N
SIK2
  %Inh: 6%
SIK
  %Inh: 9%
SLK
  %Inh: 0%
SNARK
  %Inh: 67%
SNRK
  %Inh: 14%
SRC
  %Inh: 6%
SRMS
  %Inh: 0%
SRPK1
  %Inh: 45%
SRPK2
  %Inh: 0%
SRPK3
  %Inh: 32%
STK16
  %Inh: 2%
STK33
  %Inh: 11%
STK35
  %Inh: 10%
STK36
  %Inh: 0%
STK39
  %Inh: 27%
SYK
  %Inh: 1%
SgK110
  %Inh: 0%
TAK1
  %Inh: 19%
TAOK1
  %Inh: 20%
TAOK2
  %Inh: 28%

## COc1ccc(C2=C(Nc3cccc(C(=O)O)c3)C(=O)NC2=O)cc1 [SB-390765]
SIK2
  %Inh: 9%
SIK
  %Inh: 14%
SLK
  %Inh: 7%
SNARK
  %Inh: 8%
SNRK
  %Inh: 0%
SRC
  %Inh: 3%
SRMS
  %Inh: 21%
SRPK1
  %Inh: 0%
SRPK2
  %Inh: 0%
SRPK3
  %Inh: 19%
STK16
  %Inh: 10%
STK33
  %Inh: 0%
STK35
  %Inh: 13%
STK36
  %Inh: 22%
STK39
  %Inh: 0%
SYK
  %Inh: 25%
SgK110
  %Inh: 0%
TAK1
  %Inh: 21%
TAOK1
  %Inh: 28%
TAOK2
  %Inh: 28%

## Clc1cc(Cl)cc(Nc2ccnc(Nc3cc(Cl)cc(Cl)c3)n2)c1 [GSK175726]
SIK2
  %Inh: 0%
SIK
  %Inh: 8%
SLK
  %Inh: 8%
SNARK
  %Inh: 10%
SNRK
  %Inh: 0%
SRC
  %Inh: 49%
SRMS
  %Inh: 11%
SRPK1
  %Inh: 0%
SRPK2
  %Inh: 0%
SRPK3
  %Inh: 0%
STK16
  %Inh: 24%
STK33
  %Inh: 0%
STK35
  %Inh: 0%
STK36
  %Inh: 39%
STK39
  %Inh: 2%
SYK
  %Inh: 12%
SgK110
  %Inh: 0%
TAK1
  %Inh: 18%
TAOK1
  %Inh: 44%
TAOK2
  %Inh: 6%

## Cc1cccc(-c2nc(Nc3ccc4[nH]ncc4c3)c3ccccc3n2)n1 [GW857175]
SIK2
  %Inh: 0%
SIK
  %Inh: 0%
SLK
  %Inh: 16%
SNARK
  %Inh: 15%
SNRK
  %Inh: 10%
SRC
  %Inh: 28%
SRMS
  %Inh: 25%
SRPK1
  %Inh: 16%
SRPK2
  %Inh: 0%
SRPK3
  %Inh: 28%
STK16
  %Inh: 17%
STK33
  %Inh: 0%
STK35
  %Inh: 0%
STK36
  %Inh: 15%
STK39
  %Inh: 14%
SYK
  %Inh: 5%
SgK110
  %Inh: 0%
TAK1
  %Inh: 0%
TAOK1
  %Inh: 33%
TAOK2
  %Inh: 9%

## CN(C)CCN(C)C(=O)c1cc(-c2ccncc2)c(-c2ccc(Cl)c(O)c2)o1.Cl.Cl [SB-710397]
SIK2
  %Inh: 0%
SIK
  %Inh: 0%
SLK
  %Inh: 91.7%
SNARK
  %Inh: 0%
SNRK
  %Inh: 0%
SRC
  %Inh: 11%
SRMS
  %Inh: 0%
SRPK1
  %Inh: 0%
SRPK2
  %Inh: 18%
SRPK3
  %Inh: 0%
STK16
  %Inh: 4%
STK33
  %Inh: 0%
STK35
  %Inh: 0%
STK36
  %Inh: 0%
STK39
  %Inh: 33%
SYK
  %Inh: 17%
SgK110
  %Inh: 6%
TAK1
  %Inh: 0%
TAOK1
  %Inh: 0%
TAOK2
  %Inh: 0%

## Cc1ccc(NC(=O)Nc2cc(C(C)(C)C)nn2-c2ccccc2)cc1 [GSK1014915]
SIK2
  %Inh: 4%
SIK
  %Inh: 0%
SLK
  %Inh: 44%
SNARK
  %Inh: 0%
SNRK
  %Inh: 0%
SRC
  %Inh: 2%
SRMS
  %Inh: 0%
SRPK1
  %Inh: 21%
SRPK2
  %Inh: 0%
SRPK3
  %Inh: 2%
STK16
  %Inh: 0%
STK33
  %Inh: 0%
STK35
  %Inh: 0%
STK36
  %Inh: 0%
STK39
  %Inh: 2%
SYK
  %Inh: 28%
SgK110
  %Inh: 0%
TAK1
  %Inh: 0%
TAOK1
  %Inh: 0%
TAOK2
  %Inh: 0%

## Cl.O=C(Nc1cccc(-c2nn3ncccc3c2-c2ccnc(Nc3cccnc3)n2)c1)c1c(F)cccc1F [GSK312879]
SIK2
  %Inh: 0%
SIK
  %Inh: 0%
SLK
  %Inh: 17%
SNARK
  %Inh: 0%
SNRK
  %Inh: 0%
SRC
  %Inh: 13%
SRMS
  %Inh: 5%
SRPK1
  %Inh: 30%
SRPK2
  %Inh: 0%
SRPK3
  %Inh: 7%
STK16
  %Inh: 3%
STK33
  %Inh: 0%
STK35
  %Inh: 0%
STK36
  %Inh: 96.7%
STK39
  %Inh: 17%
SYK
  %Inh: 3%
SgK110
  %Inh: 0%
TAK1
  %Inh: 0%
TAOK1
  %Inh: 5%
TAOK2
  %Inh: 0%

## CS(=O)(=O)c1ccc(-c2nc3n(c2-c2ccncc2)CCC3)cc1 [SKF-105942]
SIK2
  %Inh: 0%
SIK
  %Inh: 1%
SLK
  %Inh: 0%
SNARK
  %Inh: 0%
SNRK
  %Inh: 14%
SRC
  %Inh: 0%
SRMS
  %Inh: 0%
SRPK1
  %Inh: 0%
SRPK2
  %Inh: 0%
SRPK3
  %Inh: 22%
STK16
  %Inh: 96.8%
STK33
  %Inh: 0%
STK35
  %Inh: 0%
STK36
  %Inh: 0%
STK39
  %Inh: 0%
SYK
  %Inh: 11%
SgK110
  %Inh: 0%
TAK1
  %Inh: 0%
TAOK1
  %Inh: 0%
TAOK2
  %Inh: 0%
